Assay outcomes from PubChem.
VACV mCherry inh: vaccinia inhibition (mCherry reporter). 310,000 tested, 0.63% active. Vaccinia virus mCherry reporter infection, fluorescence. Potency, µM (top dose mostly 36.5 µM), inactives show at the top dose activity change, negative = inhibition, most hits filed as inhibitors; calls by dose curve; tested in A549 cells; note: potency is the fitted concentration of half-maximal effect; nearly all actives have a fitted effect of over 35% in size
HCMV antiviral: human cytomegalovirus inhibition. HFF cells, HCMV-luciferase reporter, 72 h; hits give low values. activity change, negative = inhibition, % at 57.5 µM. 410,000 tested, 4.5% active. AID 1259415; in the data active = activity change below about -60%; inconclusive = no clear call, values can overlap the other calls; inactive = above about -39%
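Two compound doses tested in HFFs infected with HCMV-luciferase, MOI 1 PFU/cell, 72 h at 37C. Lysate luminescence read with OneGlo; data normalized against buffer-only and 10uM Salinomycin inhibitor controls.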
Tb PYK inh: inhibitors of Trypanosoma brucei pyruvate kinase. Q57TT1. TbPYK enzyme, Kinase-Glo Plus ATP luminescence, 45 min. Potency, µM (titrated, usually from 76.8 µM), for the others: top-dose activity, negative = inhibition, most hits filed as inhibitors. 410,000 tested, 0.12% active. AID 624173; note: potency is the fitted concentration of half-maximal effect; nearly all actives have a fitted effect of over 50% in size
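Readout: single end-point luminescence (Kinase-Glo Plus, 10 min). Reaction conditions were TbPYK/substrate plus 130 uM ADP, 45 min at RT, pH 7.2 TEA buffer. No-enzyme wells served as controls, and data were normalized before concentration-response fitting.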
LmPK inh: inhibitors of Leishmania mexicana pyruvate kinase; Potency, µM (series often up to 57.5 µM), for the others: top-dose activity change, negative = inhibition, hits mostly inhibitors; 290,000 tested, 0.37% active; AID 1721; purified LmPK, Kinase-Glo ATP luminescence, 1 h; note: potency is the fitted concentration of half-maximal effect
Target sequence (Q27686 whole entry, looked up): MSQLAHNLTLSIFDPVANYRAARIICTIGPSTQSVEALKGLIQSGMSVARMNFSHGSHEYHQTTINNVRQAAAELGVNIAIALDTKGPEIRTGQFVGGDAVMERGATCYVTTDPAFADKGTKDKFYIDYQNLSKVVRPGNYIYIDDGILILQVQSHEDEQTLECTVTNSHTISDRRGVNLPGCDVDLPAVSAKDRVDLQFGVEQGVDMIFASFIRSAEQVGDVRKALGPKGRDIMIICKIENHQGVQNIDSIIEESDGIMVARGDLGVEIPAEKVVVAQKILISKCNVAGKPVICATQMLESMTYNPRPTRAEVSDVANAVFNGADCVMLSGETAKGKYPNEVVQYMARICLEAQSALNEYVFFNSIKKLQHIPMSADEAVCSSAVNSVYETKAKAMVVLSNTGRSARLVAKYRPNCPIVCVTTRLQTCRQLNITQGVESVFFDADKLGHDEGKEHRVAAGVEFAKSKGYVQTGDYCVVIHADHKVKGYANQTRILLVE
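Purified LmPK (0.1 nM) converted ADP (0.1 mM) to ATP with PEP (0.5 mM) in imidazole buffer pH 7.2 with KCl and MgCl2, 1 h at room temperature. ATP was read by Kinase-Glo luminescence; data normalized to uninhibited and no-enzyme controls.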
Vaccinia Venus: vaccinia inhibition (Venus reporter); Vaccinia virus Venus reporter expression, fluorescence; AID 720580; 330,000 tested, 0.46% active; Potency, µM (titrated, usually from 36.5 µM), for the others: at the highest dose activity change, negative = inhibition, usual class: inhibitors; calls by dose curve; tested in A549 cells; note: potency is the fitted concentration of half-maximal effect; nearly all actives have a fitted effect of over 30% in size
Active calls of the source: *; i = inactive; ? = inconclusive; · = no result shown; [ ] = another dose, or the depositor's remark. Hits are enriched below; roughly 5% of the tested compounds scored in any of these assays. Unless noted, calls come from the whole dose curve; as a rule, active = well fitted curve in the direction sought with a large enough effect; inconclusive = small, poorly fitted or top-dose-only effect, or another doubt; inactive = no such curve, though single readings can be large; an effect the other way counts as inactive or inconclusive. % is set by controls: 0 for no effect and ±100 for the full control effect.

SMILES	VACV mCherry inh	HCMV antiviral	Tb PYK inh	LmPK inh	Vaccinia Venus
C=CCc1cccc(/C=N/NC(=O)c2ccc3nc[nH]c3c2)c1O	·	-101*	0%	10%	·
O=[N+]([O-])c1cc(CN2CCOCC2)c2cccnc2c1O	-7%	·	-7%	-4%	-7%
CC[C@H](C)[C@@H]1NC(=O)[C@H]([C@@H](C)CC)NC(=O)[C@@H](CC(C)C)NC(=O)[C@H](Cc2ccccc2)NC(=O)[C@H](Cc2ccccc2)NC(=O)[C@@H]2CCCN2C(=O)[C@@H]2CCCN2C(=O)[C@H](C(C)C)NC(=O)[C@H](CC(C)C)NC1=O	-18%	-80*	-6%	·	?
Cc1cc(NC(=O)CSc2nc(=O)cc(N)n2-c2ccc(C)c(C)c2)no1	·	-14	4%	-8%	·
Cc1ccc(-c2noc(-c3cccnc3NCc3ccc(Cl)cc3)n2)cc1	-8%	9	3%	·	5%
Cc1ccc(C(=O)NC(CCc2ccccc2)C(=O)O)cc1 (stereo unspecified)	-13%	9	-6%	·	-5%
C[n+]1ccc(CO)cc1	14%	·	·	·	-11%
O=C(/C=C/c1cccc(C(F)(F)F)c1)Nc1cccc(C(F)(F)F)c1	?	-99*	3%	-1%	?
COc1ccc(NC(=O)c2cc(-c3ccncc3)nc3ccc(Br)cc23)cc1OC	-1%	-90*	-11%	2%	6%
CCNc1nc(NC(C)C)nc(NS(=O)(=O)c2ccc(N)cc2)n1	·	-19	7%	1%	·
COc1ccc2c(CC(=O)NCCN3C(=O)S/C(=C\c4cccnc4)C3=O)coc2c1	i	17	-14%	5%	-11%
CCC(=O)c1cn(CC(=O)Nc2c(C)cccc2C)c2ccccc12	·	11	7%	3%	·
Cc1cccc(C)c1NC(=O)c1ccc(-c2ccc(Cl)cc2Cl)o1	-23%	-72*	0%	1%	-8%
O=C(NCc1ccc2c(c1)OCO2)c1ccc(-n2cnnn2)cc1	i	12	-2%	1%	-18%
COC1=C(C)C(=O)C2=C(C1=O)C1C3CC4=C(C(=O)C(OC)=C(C)C4=O)C(CNC(=O)C(C)=O)N3C(C#N)C(C2)N1C (stereo unspecified)	?	-97*	-4%	·	1µM*
O=C(CCCN1C(=O)/C(=C\c2cccs2)SC1=S)Nc1ccccn1	i	-97*	3%	9%	12%
CCOc1ccc(C(=O)Nc2ccc3nc(SCc4ccccc4)sc3c2)cc1	?	2	3%	·	10µM*
COc1cc(C(=O)NNC(=O)COc2cccc(F)c2)ccc1OCC(=O)N1CCOCC1	·	-70*	-3%	·	·
O=C(Nc1ccc(N2CCCC2)c(Cl)c1)c1ccc([N+](=O)[O-])cc1	·	-15	3%	1%	·
O=C(CSC1=NNC(c2ccccn2)S1)Nc1ccc(C(F)(F)F)cc1 (stereo unspecified)	?	-75*	-5%	3%	?
Cc1ccc(/C=C/C(=O)c2c(C)cc(C)[nH]c2=O)cc1	·	-98*	-4%	-3%	·
CCOc1ccc(CN(C)C(=O)Cc2c[nH]c3ccccc23)cc1	i	-11	0%	2%	-16%
CCc1ccc(S(=O)(=O)/N=C2\C=C(Nc3ccc(O)cc3)C(=O)c3ccccc32)cc1	?	·	?	-19%	4µM*
COc1ccc(NS(=O)(=O)c2cc3c(cc2C)N(C)CCO3)c(OC)c1	-30%	4	-4%	2%	-16%
CC(CC(=O)Nc1ccc2c(c1)c(=O)n(C)n2Cc1ccc(Cl)cc1)C(F)(F)F (stereo unspecified)	6%	-72*	2%	·	-12%
SMILES	VACV mCherry inh	HCMV antiviral	Tb PYK inh	LmPK inh	Vaccinia Venus
Cc1c(C(=O)NCc2cccc([N+](=O)[O-])c2)sc(=O)n1Cc1cccc(F)c1	i	-61*	3%	·	-11%
Cc1cccc(C)c1OCC(O)CN(Cc1ccccc1O)C1CCCCC1 (stereo unspecified)	i	-69*	3%	10%	-16%
CN(C)S(=O)(=O)N1CCN(C(=O)N2CCOCC2)CC1	i	-101*	-9%	1%	-9%
O=C(Nc1ccc(Oc2ccccc2)cc1)C1CCCN(c2ncccn2)C1 (stereo unspecified)	-6%	-72*	-4%	1%	-7%
O=C1CCCC2=C1C(c1ccc(Cl)cc1)C1C(=O)c3ccccc3C1=N2 (stereo unspecified)	?	-70*	-9%	-6%	?
CC(C)n1c(=O)[nH]c(=O)n1C(C)C	-14%	6	-2%	·	-1%
